# Screening data from PubChem BioAssay.
# Rows were chosen to be rich in hits. Some 12% of all compounds tested hit in one or more screens of this group.
# FMDV inh – blocks foot and mouth disease virus. hit rate 1.2% among 410,000. FMDV antiviral cell-based qHTS. Potency, µM (highest dose often 57.9 µM), inactives show top-dose activity change, negative = inhibition, actives largely listed as inhibitors. AID 1159524; calls by dose curve; tested in HEK293T cells; note: read-out not given here; potency is the fitted concentration of half-maximal effect; % is set by controls: 0 for no effect and ±100 for the full control effect; nearly all actives have a fitted effect of over 45% in size
# Shiga inhibitor – inhibitors of Shiga toxin in Vero cells. hit rate 9.2% among 290,000. Vero cells, Shiga toxin protein synthesis inhibition reporter. AID 2315. inhibition, % at 38.7 µM; in the data active = inhibition mostly above about 28%, no sharp cut-off; inactive = mostly below about 43%; note: 0% is about no effect
# Sm TGR inh – inhibitors of Schistosoma mansoni thioredoxin glutathione reductase; Q962Y6; purified TGR, DTNB reduction, TNB absorbance 405 nm; Potency, µM (highest dose often 114 µM), without a hit: at the highest dose activity change, negative = inhibition, actives largely listed as inhibitors; hit rate 3% among 360,000; active = well fitted inhibition curve with a large enough effect; inconclusive = small, poorly fitted or top-dose-only effect; inactive = no such curve, though single readings can be large or run the other way; note: potency is the fitted concentration of half-maximal effect; % is set by controls: 0 for no effect and ±100 for the full control effect; nearly all actives have a fitted effect of over 60% in size
#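 First, TGR (20 nM dispensed) and NADPH were mixed with compound. Second, a 15 min room-temperature incubation followed. Third, further NADPH and then DTNB were added to start the reaction. Finally, TNB absorbance was monitored kinetically.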
# CHX counter – affects cycloheximide protein synthesis inhibition readout, counter-screen; max response, %; hit rate 12% among 300,000; cell reporter, cycloheximide protein synthesis inhibition counterscreen; in the data active = max response mostly above about 13%, no sharp cut-off; inactive = mostly below about 14%; note: read at 38.3 µM for the half of the compounds with a filed dose; 0% is about no effect
# Numbers without * were called inactive; ? = inconclusive; · = no result given; [ ] = another dose, or the depositor's remark.
SMILES,FMDV inh,Shiga inhibitor,Sm TGR inh,CHX counter
Cc1ccc(NC(=O)Nc2cccnc2)cc1NC(=O)Nc1cccnc1,?,64.2,4.6%,24.1*
Cc1ccc2c(c1)c1c(c(=O)n(-c3ccccc3)c(=O)n1CC(=O)c1ccc(F)cc1)n2C,-4.5%,·,2.1%,·
Cc1cc(Cl)ccc1NC(=O)c1cc2ccccn2n1,-5.1%,·,0.9%,·
CCc1ccc(N2CC(C)Cn3c2nc2c3c(=O)n(CC(=O)O)c(=O)n2C)cc1 (stereo unspecified),-7.9%,·,-2.0%,·
CCC(=O)NCCc1nc2cc(NC(=O)COc3ccccc3)ccc2n1C,22.3%,78.0*,-5.5%,29.2*
CCCCNC(=O)c1sc2ncnc(NCC3CCCO3)c2c1C (stereo unspecified),0.8%,·,·,·
CCOc1ccc(NC(=O)CN2C(=O)CC(C)Sc3ccccc32)cc1 (stereo unspecified),-7.6%,·,0.8%,·
CCn1c(NC(=O)C2CCCCC2)nc2ccccc21,18.9%,36.0*,-9.1%,26.1*
N#Cc1nc(-c2ccco2)oc1NCc1ccccc1Cl,17.7%,43.8,-4.3%,12.4*
CC1=C(C(=O)Nc2cccnc2)C(c2ccc(F)cc2)n2nc(-c3cccc(C)c3)nc2N1 (stereo unspecified),-15.1%,·,0.9%,·
COc1cc2c(C(=O)N(C)c3cc(Cl)ccc3OC)cn(CC(C)C)c(=O)c2cc1OC,0.0%,·,-2.7%,·
COc1ccc(NC(=O)CSc2ccccn2)cc1OC,31.2%,29.1,2.3%,19.5
Cc1ccc(NC(=O)CCn2c(=S)oc3ccccc32)cc1,-3.4%,-9.6,-3.6%,-2.9
CC(=C/c1ccc(C(C)C)cc1)/C=N/NC(=O)Cn1nc(C)cc1C,-4.8%,65.3,-2.7%,18.0*
Cc1ccc(CCNC(=O)C(C)n2nc(C)c3c(C)n(-c4ccc(C)cc4)nc3c2=O)cc1 (stereo unspecified),11.2µM*,·,-1.0%,·
CCC(C(=O)O/N=C(\N)c1ccc(Cl)cc1)c1ccccc1 (stereo unspecified),15.9%,-0.5,-26.1%,8.6
COc1ccccc1-n1c(-c2ccccc2)c[n+]2c1CCc1ccccc1-2,3.16µM*,-9.0,-13.8%,1.1
COc1cccc(/C=N/NC(=O)c2ccc(=O)[nH]n2)c1O,61.2%,60.0*,21.3%,29.9*
Fc1ccc(N/N=C/c2cccnc2)c(F)c1,49.0%,73.1*,7.6%,31.3*
CN(C)/C=C/C(=O)/C=C/c1ccc(Cl)cc1Cl,51.4%,102.2*,-5.3%,34.1*
Cc1cc2cc(CNC(=S)NCc3ccccc3)ccc2n1C,11.0%,35.0,-0.3%,-1.1
O=C(CCn1c(=O)oc2ccccc21)Nc1nc2ccccc2s1,2.5%,44.0*,1.6%,13.0*
O=C(CSCCO)Nc1ccc(C2CCCCC2)cc1,0.0%,97.4*,2.4%,48.3*
CC(=O)c1cccc(NC(=O)COC(=O)c2ccccc2C)c1,46.3%,109.7*,-15.9%,61.7*
CC(C)c1ccc(NC(=O)c2cnc3sc(N4CCCC4)nn3c2=O)cc1,0.0%,·,24.9%,·
SMILES,FMDV inh,Shiga inhibitor,Sm TGR inh,CHX counter
C=CCNc1nc(-c2sc(NC(=O)CC)nc2C)cs1,41.2%,95.8*,-7.8%,35.9*
COc1ccc(N(C(=O)c2cccc(C)c2)S(=O)(=O)c2ccc(C)cc2)cc1,-12.3%,·,5.5%,·
COc1cc2c(cc1NC(=O)c1ccco1)CCCC2,·,57.3*,-7.7%,51.5*
Cc1cc(C)c(C)c(OCC(=O)NCC2CCCO2)c1 (stereo unspecified),18.9%,-3.7,3.3%,2.2
O=C1CN(C(=O)c2c(F)cccc2Cl)C(c2ccc(F)cc2)c2cc(Br)ccc2N1 (stereo unspecified),-4.9%,·,5.3%,·
COc1cc(/C=C2\C(=N)N3N=C(S(C)(=O)=O)SC3=NC2=O)ccc1OS(=O)(=O)c1ccc(C)cc1,-7.1%,20.0,-50.5%,23.8*
c1ccc(-c2nc(-c3nccc4ccccc34)oc2-c2ccccc2)cc1,19.3%,74.2*,0.3%,46.1*
COc1ccc2nc(NC(=O)Cn3cnc4c(=O)n(C)c(=O)n(C)c43)sc2c1,5.0%,13.3,-5.1%,-3.1
C/C(NC(=O)c1cccs1)=C1\C(=O)C[C@@H]2[C@H]1C2(C)C,16.7%,28.6,-2.1%,14.9*
O=C(Cc1ccc(F)cc1)Nc1ccc(Cl)cn1,64.7%,81.5,-14.8%,25.7*
COc1ccc(NC(=O)c2cccs2)cn1,16.4%,61.5*,14.5%,25.9*
Cc1ccc(C2/C(=C(/O)c3cnn(-c4ccccc4)c3C)C(=O)C(=O)N2CCN2CCOCC2)o1 (stereo unspecified),27.0%,74.8*,22.4µM*,56.3*
Oc1ccccc1-c1nc(/C=C/c2ccccc2)nn1-c1ccccc1,-4.5%,32.6,5.5%,23.3*
CCOC(=O)CN1C(=O)C(Sc2n[nH]c(-c3cccc(C)c3)n2)CCc2ccccc21 (stereo unspecified),?,-18.8,3.3%,-5.0
CC1(C(=O)OCC(=O)NC(=O)NCc2ccccc2)CC1(Cl)Cl (stereo unspecified),-7.1%,-1.6,-8.5%,11.2
O=[N+]([O-])c1cc(-c2ncccn2)c([N+](=O)[O-])s1,39.8µM*,-13.2,0.316µM*,-5.0
Cc1ccc(C(=O)O/N=C2\CCCc3ccccc32)cc1,18.7%,61.9*,-0.5%,17.8*
CC(C)(C)OC(=O)N1CCc2nc(N3CCN(c4ncccn4)CC3)ncc2C1,?,·,10.6%,·
N/N=C(\Cc1cscn1)c1ccc(O)cc1O,8.1%,80.2*,-30.7%,36.3*
Cc1csc(NC(=O)c2ccc(Br)s2)n1,16.8%,136.5*,4.3%,42.6*
CCOc1ccc(CCNC(=O)Cn2ncc3c(=O)oc4ccc(C)cc4c32)cc1,-8.9%,·,-3.2%,·
CCC(C)c1ccc(NC(=S)NC(C)C2CCCO2)cc1 (stereo unspecified),33.5%,37.5*,0.8%,10.5*
Cc1ccc(C2/C(=C(\O)c3cnn(-c4ccccc4)c3C)C(=O)C(=O)N2CCN(C)C)o1 (stereo unspecified),59.6%,-8.6,6.7%,-3.0
Cc1cc(S(=O)(=O)Nc2cc3c(cc2Cl)n(C)c(=O)c(=O)n3C)ccc1F,?,·,-1.0%,·
COc1ccc(-n2c(SC)nc3ccccc3c2=O)cc1,-16.9%,3.3,-0.4%,2.2
SMILES,FMDV inh,Shiga inhibitor,Sm TGR inh,CHX counter
CC1(C)C(=O)OC(c2cc(Br)ccc2O)C(C)(C)C1=O (stereo unspecified),35.5µM*,-13.9,2.3%,0.3
Cc1cccc(C(=O)O/N=C2\CCCc3ccccc32)c1,51.0%,41.4*,9.3%,24.1*
Cc1ncc2c(c1CNC(=O)c1ccc3c(c1)OCO3)CCN(C(=O)c1scc3c1CCCC3)C2,-15.7%,·,·,·
CC1CCC2(CC1)NC(=O)N(NC(=O)c1cccs1)C2=O (stereo unspecified),6.1%,·,-3.2%,·
CCOCCOC(=O)c1ccc2c(c1)N(Cc1ccccc1C#N)C(=O)c1ccccc1S2(=O)=O,-9.7%,·,5.9%,·
Cc1ccccc1OCc1ccc(-c2nc(C#N)c(NCCCN(C)C)o2)o1,-2.6%,·,2.5%,·
